Consider ten compounds from PubChem BioAssay (NCI).

Structures are written as SMILES. This is part of a sample that, as a whole, favours compounds with a hit. Of some 83,000 tested, about 20% had one in any assay.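 Step 1: grow cells in 96-well plates. Step 2: add test compound at a single concentration. Step 3: incubate 48 h. Step 4: record percent growth.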 A number with no mark means an inactive call. Activity calls are given as the source filed them. Rule for the calls: active = growth percent below 10; inactive = the rest.

Assay in all cases: NCI-60 one-dose screen, 48 h (100 = growth as untreated, 0 = no growth, -100 = all killed)
Common to all, as to settings: 10 µM unless noted

Experiment [1] relates to NCI-H23 lung.
Experiment [2] has as its system NCI-H226 lung.
Experiment [3] has as its system NCI-H322M lung.
In experiment [4] the test system is HOP-62 NSCLC.
Experiment [5] relates to NCI-H460 lung.
The subject of experiment [6] is HOP-92 NSCLC.
Experiment [7] has as its system NCI-H522 lung.
Experiment [8] relates to A549/ATCC NSCLC.
Experiment [9] relates to 786-0 renal.
For experiment [10], the system named is COLO 205 colon.
For experiment [11], the system named is DU-145 prostate.
The test system of experiment [12] is K-562 leukemia.
Experiment [13] concerns MALME-3M melanoma.
In experiment [14] the test system is MDA-MB-231 breast.
Experiment [15] deals with RXF 393 renal.
The test system of experiment [16] is SF-268 CNS.
Experiment [17] deals with SF-539 CNS.
The test system of experiment [18] is UACC-257 melanoma.
Experiment [19] has as its system M14 melanoma.
Experiment [20] concerns SF-295 CNS.

Take `CCOC(=O)c1sc2nc(-c3cc4ccccc4o3)cc(-c3ccc(Cl)cc3)c2c1N`: the growth in [1] is 98.9%; in experiment [2] it was 89.2%; in experiment [3], 112%; in experiment [4], 107%; in experiment [5] it was 110%; in [6] it was 71.1%. Moreover, the growth was 88.6% in experiment [7]; 123% in [8]; 118% in [9]; 115% in [10]; 99.6% in [11]; 102% in [12]. Besides, the growth was 88.5% in experiment [13]; 106% in experiment [14]; 124% in experiment [15]; 97.3% in [16]; 120% in [17]; 114% in experiment [18]. Besides, the growth in experiment [19] was 112%.
For the compound `CN(CCO)c1ccc(N2Cc3ccccc3OC3=C2C(=O)c2c(O)ccc(O)c2C3=O)cn1`, the growth in experiment [1] is -66.5% (active); in experiment [2], 0.236% (active); in [3], -0.583% (active); in [4], -46.3% (active); in experiment [5] it was -51.2% (active); in experiment [6] it was -71.9% (active). In addition, the growth was -49.8% (active) in experiment [7]; -18.9% (active) in [8]; -91.2% (active) in experiment [9]; -81.8% (active) in experiment [10]; -98.8% (active) in experiment [11]; -1.58% (active) in experiment [12]. Also, the growth is -86.1% (active) in experiment [13]; -90.2% (active) in [14]; -96.6% (active) in experiment [15]; -59.7% (active) in experiment [16]; -68.9% (active) in experiment [17]; -91.6% (active) in [18]. For the same compound, in experiment [19], the growth was -89% (active).
Consider `NC(N)=N/N=C\c1ccc(OCc2ccccc2)cc1`, for which the growth in experiment [1] is 84%; in [2], 46.4%; in experiment [3], 93.4%; in experiment [4] it was 62.8%; in [5] it was 96.4%; in [6], 40.2%. The growth was 77.3% in experiment [7]; 82.8% in experiment [8]; 81.7% in experiment [9]; -62.8% (active) in experiment [10]; 87.4% in experiment [11]; 36% in [12]. The growth was 91.5% in [13]; 66.1% in [14]; -3.77% (active) in experiment [15]; 99% in experiment [20]; 87.7% in experiment [17]; 90.4% in experiment [18]. Besides, in experiment [19], the growth is 81.5%.
For `C=CCn1c(C)nc2cc(Nc3nc(Nc4ccc5nc(C)n(CC=C)c5c4)nc4ccccc34)ccc21`, the growth in experiment [1] is 94.2%; in experiment [2] it was 99.8%; in experiment [3], 109%; in experiment [4], 101%; in experiment [5], 117%; in experiment [6], 79.8%. The growth in experiment [7] is 99.1%; in [8], 96.3%; in experiment [9], 113%; in experiment [10], 108%; in experiment [11], 115%; in [12], 102%. The growth is 94.5% in experiment [13]; 90% in [14]; 124% in [15]; 113% in [16]; 98.6% in experiment [17]; 102% in [18]. In addition, the growth in experiment [19] is 109%.
With `Cc1ccc(Nc2nc(NCCO)c3ccccc3n2)cc1C`, the growth in experiment [1] was 15.8%; in experiment [2], 1.03% (active); in [3] it was 55.5%; in experiment [4] it was 20.3%; in [5] it was -2.08% (active); in experiment [6], 89.7%. Moreover, the growth in experiment [7] is -21% (active); in experiment [8] it was 13.6%; in experiment [9], 29%; in [10] it was -65.7% (active); in [11], -14.6% (active); in experiment [12], 11.1%. The growth in [13] is 43.8%; in [14], 12.6%; in [15] it was 42.5%; in experiment [16], 20.1%; in [17] it was 7% (active); in experiment [18] it was 62%. Also, the growth in experiment [19] is 24.4%.
In the case of `C[C@@H](C[C@H](CC1CC1)c1ccccc1)c1ccc2ccccc2c1`, the growth was 100% in experiment [1]; 109% in experiment [2]; 101% in experiment [3]; 104% in experiment [4]; 100% in experiment [5]; 102% in experiment [6]. Also, the growth is 95.2% in experiment [7]; 98.2% in experiment [8]; 101% in experiment [9]; 109% in [10]; 106% in [11]; 104% in experiment [12]. Also, the growth in [13] is 96.7%; in experiment [14], 106%; in [15], 117%; in experiment [16], 98.5%; in experiment [17], 96.9%; in experiment [18], 106%. Moreover, the growth in experiment [19] was 102%.
Consider `N=c1n(Cc2ccccc2)c(N)cc(=O)n1Cc1ccccc1`, for which the growth in [1] was 12.7%; in experiment [2], 5.6% (active); in experiment [3], 26.5%; in experiment [4], 26.7%; in experiment [5], -25% (active); in [6], 99.5%. Also, the growth was 10.1% in [7]; -47.2% (active) in [8]; 19.2% in experiment [9]; 66.8% in experiment [10]; -19.6% (active) in experiment [11]; 21% in [12]. The growth in [13] is 23.3%; in experiment [14], 83%; in experiment [15], -15.5% (active); in experiment [16], 2.59% (active); in [17], 12.5%; in [18] it was 43.8%. Further, the growth in experiment [19] is 84.6%.
With `CCCCN(CCCC)CCC(O)c1cc2ccc(C(F)(F)F)cc2c2cc(C(F)(F)F)ccc12` (stereo not given), the growth was 43.1% in [1]; 83.1% in experiment [2]; 61.3% in experiment [3]; 79.1% in experiment [4]; 5.31% (active) in experiment [5]; -4.55% (active) in experiment [6]. For the same compound, the growth in experiment [7] is 3.17% (active); in experiment [8] it was 64.8%; in experiment [9], 42.4%; in experiment [10], 33.3%; in experiment [11], 55.3%; in experiment [12] it was 5.28% (active). The growth is 47.8% in [13]; 33.2% in experiment [14]; 7.74% (active) in [15]; 63.3% in experiment [16]; 48.7% in [17]; 41.6% in experiment [18]. Further, in experiment [19], the growth is 18.8%.
For `CCCC(CCC)NCC(O)c1cc(-c2ccc(C(F)(F)F)cc2)nc(C(F)(F)F)c1` (stereo not given), the growth was -59.4% (active) in experiment [1]; -69.5% (active) in experiment [2]; 0.686% (active) in experiment [3]; -64.8% (active) in [4]; -60.1% (active) in [5]; -71.5% (active) in experiment [6]. In addition, the growth in experiment [7] was -77.5% (active); in experiment [8], -59.6% (active); in experiment [9], -61.5% (active); in [10], -83.5% (active); in experiment [11] it was -26.2% (active); in experiment [12], -51.1% (active). The growth in [13] was -63.7% (active); in experiment [14] it was -66.9% (active); in [15], -97% (active); in experiment [16] it was -40.5% (active); in experiment [17], -72.2% (active); in [18] it was -76.9% (active). For the same compound, the growth in experiment [19] is -74.8% (active).
As for `Oc1[nH]c2ccc(Cl)cc2c1/C=c1/ccc2c(c1)N=C(c1ccc(F)cc1)N=2`, the growth was 74.5% in experiment [1]; 89.9% in experiment [2]; 84.1% in experiment [3]; 74.5% in experiment [4]; 74.2% in [5]; 34.2% in experiment [6]. Besides, the growth in experiment [7] was 80.7%; in experiment [8], 71.4%; in [9], 76%; in experiment [10], 97.6%; in experiment [11], 86.3%; in experiment [12] it was 16.4%. For the same compound, the growth in experiment [13] is -3.95% (active); in experiment [14], 63.1%; in experiment [15] it was 63.4%; in [16], 77.2%; in experiment [17], 92.2%; in [18], 70.1%. Besides, in experiment [19], the growth is 30.4%.
